# Source: paper PMC8384837, “Expanding the binding specificity for RNA recognition by a PUF domain”
# Key:
# Assay in all cases: yeast three-hybrid, YBZ-1, SC-Leu-His + 0.5 mM 3-AT, 4 days
# Conditions in all cases: tags: N-Gal4 AD-HA kept; label: inside an RPR1-promoter hybrid RNA with tandem MS2 sites; ssRNA
# PUM1 PUF domain R5-RCM = PUM1 PUF domain R5-RCM (Homo sapiens, UniProt Q14671 828-1176, C1007R;R1008C;Q1011M)
# Summary of the method: (§1)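 Pumilio-1 PUF domain libraries, randomized (NNK) at the three base-contacting residues of each repeat, were co-expressed with matching RNA elements from a centromeric plasmid in strain YBZ-1 (LexA–MS2 coat fusion, HIS3 reporter). Transformants were plated on SC-Leu (input) and SC-Leu-His + 0.5 mM 3-AT (selection) for four days, and repeat regions were PCR-amplified and Illumina-sequenced. The interaction score is the log2 change in variant frequency from input to selection, with pseudocount 1 where absent.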
# PUM1 PUF domain R3-ASE = PUM1 PUF domain R3-ASE (Homo sapiens, UniProt Q14671 828-1176, C935A;R936S;Q939E)
# Summary of the method: as §1
# PUM1 PUF domain R3-WCS = PUM1 PUF domain R3-WCS (Homo sapiens, UniProt Q14671 828-1176, C935W;R936C;Q939S)
# Summary of the method: as §1
# PUM1 PUF domain R3-FRV = PUM1 PUF domain R3-FRV (Homo sapiens, UniProt Q14671 828-1176, C935F;Q939V)
# Summary of the method: as §1
# PUM1 PUF domain R5-TTR = PUM1 PUF domain R5-TTR (Homo sapiens, UniProt Q14671 828-1176, C1007T;R1008T;Q1011R)
# Summary of the method: as §1
# PUM1 PUF domain R8-LRK = PUM1 PUF domain R8-LRK (Homo sapiens, UniProt Q14671 828-1176, N1122L;Y1123R;Q1126K)
# Summary of the method: as §1
# PUM1 PUF domain R4-EYQ = PUM1 PUF domain R4-EYQ (Homo sapiens, UniProt Q14671 828-1176, N971E;H972Y)
# Summary of the method: as §1
# PUM1 PUF domain R4-SNV = PUM1 PUF domain R4-SNV (Homo sapiens, UniProt Q14671 828-1176, N971S;H972N;Q975V)
# Summary of the method: as §1
# PUM1 PUF domain R4-NRC = PUM1 PUF domain R4-NRC (Homo sapiens, UniProt Q14671 828-1176, H972R;Q975C)
# Summary of the method: as §1
# PUM1 PUF domain R8-PWA = PUM1 PUF domain R8-PWA (Homo sapiens, UniProt Q14671 828-1176, N1122P;Y1123W;Q1126A)
# Summary of the method: as §1
# PUM1 PUF domain R6-LFS = biological target: T1, PUM1 PUF domain R6-LFS (Homo sapiens, UniProt Q14671 828-1176, N1043L;Y1044F;Q1047S)
# T1 sequence: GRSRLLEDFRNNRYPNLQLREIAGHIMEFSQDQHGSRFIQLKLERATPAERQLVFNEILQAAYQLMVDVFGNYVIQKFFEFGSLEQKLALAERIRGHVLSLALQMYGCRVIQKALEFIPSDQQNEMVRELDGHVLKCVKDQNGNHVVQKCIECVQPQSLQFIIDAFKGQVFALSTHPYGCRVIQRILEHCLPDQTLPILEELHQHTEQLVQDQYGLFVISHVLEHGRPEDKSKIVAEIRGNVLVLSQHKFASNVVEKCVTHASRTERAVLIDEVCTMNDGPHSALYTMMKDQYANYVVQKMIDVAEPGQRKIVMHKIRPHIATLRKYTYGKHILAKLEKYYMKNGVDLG
# Summary of the method: as §1
# PUM1 PUF domain R4-PFA = PUM1 PUF domain R4-PFA (Homo sapiens, UniProt Q14671 828-1176, N971P;H972F;Q975A)
# Summary of the method: as §1
# PUM1 PUF domain R3-ARH = PUM1 PUF domain R3-ARH (Homo sapiens, UniProt Q14671 828-1176, C935A;Q939H)
# Summary of the method: as §1
# PUM1 PUF domain R7-QSR = PUM1 PUF domain R7-QSR (Homo sapiens, UniProt Q14671 828-1176, S1079Q;N1080S;E1083R)
# Summary of the method: as §1
# PUM1 PUF domain R7-TSV = PUM1 PUF domain R7-TSV (Homo sapiens, UniProt Q14671 828-1176, S1079T;N1080S;E1083V)
# Summary of the method: as §1
# PUM1 PUF domain R4-TPE = PUM1 PUF domain R4-TPE (Homo sapiens, UniProt Q14671 828-1176, N971T;H972P;Q975E)
# Summary of the method: as §1
# PUM1 PUF domain R4-GQG = PUM1 PUF domain R4-GQG (Homo sapiens, UniProt Q14671 828-1176, N971G;H972Q;Q975G)
# Summary of the method: as §1
# PUM1 PUF domain R3-VWC = PUM1 PUF domain R3-VWC (Homo sapiens, UniProt Q14671 828-1176, C935V;R936W;Q939C)
# Summary of the method: as §1
# PUM1 PUF domain R4-DFI = PUM1 PUF domain R4-DFI (Homo sapiens, UniProt Q14671 828-1176, N971D;H972F;Q975I)
# Summary of the method: as §1
# PUM1 PUF domain R7-HFP = PUM1 PUF domain R7-HFP (Homo sapiens, UniProt Q14671 828-1176, S1079H;N1080F;E1083P)
# Summary of the method: as §1
sequence,measurement,setting,value
GGCUAGAACUAGUGGAUCCCCCGGCGCCCGGCGGCUCGAGCCCGGGUAAGUGUGAAUAGUCUGCAUGCCGCCGGGCGCCAUGCCUGCAGGUCGACUCUAGAAAACAUG,binding signal,PUM1 PUF domain R5-RCM,1.67 log2 enrichment (interaction score)
GGCUAGAACUAGUGGAUCCCCCGGCGCCCGGCGGCUCGAGCCCGGGUAAGUGUAAGUAGUCUGCAUGCCGCCGGGCGCCAUGCCUGCAGGUCGACUCUAGAAAACAUG,binding signal,PUM1 PUF domain R3-ASE,4.6 log2 enrichment (interaction score)
same,binding signal,PUM1 PUF domain R3-WCS,2.96 log2 enrichment (interaction score)
same,binding signal,PUM1 PUF domain R3-FRV,4.5 log2 enrichment (interaction score)
GGCUAGAACUAGUGGAUCCCCCGGCGCCCGGCGGCUCGAGCCCGGGUAAGUGUUAAUAGUCUGCAUGCCGCCGGGCGCCAUGCCUGCAGGUCGACUCUAGAAAACAUG,binding signal,PUM1 PUF domain R5-TTR,2.44 log2 enrichment (interaction score)
GGCUAGAACUAGUGGAUCCCCCGGCGCCCGGCGGCUCGAGCCCGGGUAAGUGUCAAUAGUCUGCAUGCCGCCGGGCGCCAUGCCUGCAGGUCGACUCUAGAAAACAUG,binding signal,PUM1 PUF domain R5-TTR,6.52 log2 enrichment (interaction score)
same,binding signal,PUM1 PUF domain R5-RCM,3.2 log2 enrichment (interaction score)
GGCUAGAACUAGUGGAUCCCCCGGCGCCCGGCGGCUCGAGCCCGGGUAAGUGUAAAUAGUCUGCAUGCCGCCGGGCGCCAUGCCUGCAGGUCGACUCUAGAAAACAUG,binding signal,PUM1 PUF domain R8-LRK,1.28 log2 enrichment (interaction score)
same,binding signal,PUM1 PUF domain R4-EYQ,1.61 log2 enrichment (interaction score)
same,binding signal,PUM1 PUF domain R4-SNV,1.05 log2 enrichment (interaction score)
same,binding signal,PUM1 PUF domain R4-NRC,3.78 log2 enrichment (interaction score)
same,binding signal,PUM1 PUF domain R5-TTR,0.63 log2 enrichment (interaction score)
same,binding signal,PUM1 PUF domain R8-PWA,2.2 log2 enrichment (interaction score)
same,binding signal,PUM1 PUF domain R6-LFS,1.98 log2 enrichment (interaction score)
same,binding signal,PUM1 PUF domain R4-PFA,4.95 log2 enrichment (interaction score)
same,binding signal,PUM1 PUF domain R3-ARH,3.26 log2 enrichment (interaction score)
same,binding signal,PUM1 PUF domain R5-RCM,0.77 log2 enrichment (interaction score)
GGCUAGAACUAGUGGAUCCCCCGGCGCCCGGCGGCUCGAGCCCGGGUAAGUUUAAAUAGUCUGCAUGCCGCCGGGCGCCAUGCCUGCAGGUCGACUCUAGAAAACAUG,binding signal,PUM1 PUF domain R7-QSR,3.84 log2 enrichment (interaction score)
same,binding signal,PUM1 PUF domain R7-TSV,2.77 log2 enrichment (interaction score)
GGCUAGAACUAGUGGAUCCCCCGGCGCCCGGCGGCUCGAGCCCGGGUAAGUGUAUAUAGUCUGCAUGCCGCCGGGCGCCAUGCCUGCAGGUCGACUCUAGAAAACAUG,binding signal,PUM1 PUF domain R4-TPE,3.03 log2 enrichment (interaction score)
same,binding signal,PUM1 PUF domain R4-SNV,3.72 log2 enrichment (interaction score)
same,binding signal,PUM1 PUF domain R4-GQG,2.39 log2 enrichment (interaction score)
same,binding signal,PUM1 PUF domain R4-PFA,4.96 log2 enrichment (interaction score)
GGCUAGAACUAGUGGAUCCCCCGGCGCCCGGCGGCUCGAGCCCGGGUAAGUGUAAUUAGUCUGCAUGCCGCCGGGCGCCAUGCCUGCAGGUCGACUCUAGAAAACAUG,binding signal,PUM1 PUF domain R3-VWC,3.83 log2 enrichment (interaction score)
same,binding signal,PUM1 PUF domain R3-WCS,1.01 log2 enrichment (interaction score)
same,binding signal,PUM1 PUF domain R3-FRV,1.27 log2 enrichment (interaction score)
GGCUAGAACUAGUGGAUCCCCCGGCGCCCGGCGGCUCGAGCCCGGGUAAGUGAAAAUAGUCUGCAUGCCGCCGGGCGCCAUGCCUGCAGGUCGACUCUAGAAAACAUG,binding signal,PUM1 PUF domain R6-LFS,5.7 log2 enrichment (interaction score)
GGCUAGAACUAGUGGAUCCCCCGGCGCCCGGCGGCUCGAGCCCGGGUAAGUGUACAUAGUCUGCAUGCCGCCGGGCGCCAUGCCUGCAGGUCGACUCUAGAAAACAUG,binding signal,PUM1 PUF domain R4-DFI,3.24 log2 enrichment (interaction score)
same,binding signal,PUM1 PUF domain R4-EYQ,3.27 log2 enrichment (interaction score)
same,binding signal,PUM1 PUF domain R4-SNV,3.34 log2 enrichment (interaction score)
same,binding signal,PUM1 PUF domain R4-PFA,3.34 log2 enrichment (interaction score)
GGCUAGAACUAGUGGAUCCCCCGGCGCCCGGCGGCUCGAGCCCGGGUAAGUCUAAAUAGUCUGCAUGCCGCCGGGCGCCAUGCCUGCAGGUCGACUCUAGAAAACAUG,binding signal,PUM1 PUF domain R7-HFP,4.02 log2 enrichment (interaction score)
GGCUAGAACUAGUGGAUCCCCCGGCGCCCGGCGGCUCGAGCCCGGGUAAGCGUAAAUAGUCUGCAUGCCGCCGGGCGCCAUGCCUGCAGGUCGACUCUAGAAAACAUG,binding signal,PUM1 PUF domain R8-LRK,2.19 log2 enrichment (interaction score)
same,binding signal,PUM1 PUF domain R8-PWA,2.7 log2 enrichment (interaction score)
